Bioassay records deposited in PubChem BioAssay by several laboratories.
PfHsp40 yeast: rescue of PfHsp40-mediated yeast toxicity | AID 504582 | S. cerevisiae expressing PfHsp40, growth rescue, ATP luminescence | 340,000 tested, 0.68% active | growth rescue, % at 12.5 µM; in the data active = growth rescue above about 28%, passing the limit was not always enough;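 note: yeast W303a lacking pdr1 and pdr3 grown in galactose medium; growth measured after three days at 30 °C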
PrP UTR inh: suppresses PrP 5' UTR mRNA reporter expression; cell-based PrP 5' UTR mRNA reporter, plate reader; inhibition, % (test concentration not listed); 340,000 tested, 0.35% active; AID 488862; in the data active = inhibition above about 52%
BJeLR viability: kills HRASV12-expressing BJeLR cells; BJeLR (HRASV12) viability, CellTiter-Glo ATP luminescence, 48 h; inhibition, % (concentration not given with the values); 300,000 tested, 0.17% active; AID 1554; in the data active = inhibition above about 50%
RN4220 kill: S. aureus RN4220 growth inhibition. inhibition, % (no concentration beside the values). 330,000 tested, 0.33% active. OD600, 16 h. AID 1259311; in the data active = inhibition above about 85%
Yp Topo-I inh: blocks Yersinia pestis topoisomerase I activity; Y. pestis Topo-I cleavage product accumulation, plate reader; activity, % at 10 µM; 360,000 tested, 0.064% active; in the data active = activity above about 50%, passing the limit was not always enough
Sa ugtP lethal: kills S. aureus RN4220 lacking UgtP. S. aureus RN4220 ugtP deletion, OD600 growth, 16 h. growth inhibition, % (no concentration beside the values). 330,000 tested, 0.54% active. AID 1259309; in the data active = growth inhibition above about 68%
Of the large screens only hits and unclear results are named; the others gave an inactive call; ! = not active in a repeat. An excerpt weighted towards active compounds, which were near 1.4% of everything screened.

CCOC(=O)/C(C#N)=C1/C=C(C)NC(c2ccccc2O)=N1	Sa ugtP lethal 83 (no result: PrP UTR inh)
COc1ccccc1C(=O)Nc1nnc(-c2ccc(Cl)cc2)o1	none
O=C1NC(=S)S/C1=C\c1ccc(SCc2ccccc2)o1	RN4220 kill 93, Sa ugtP lethal 90 (no result: BJeLR viability)
COC(CC1OC1C(=O)COCc1ccccc1)OC (stereo not drawn)	none (no result: PfHsp40 yeast, PrP UTR inh, BJeLR viability, Yp Topo-I inh)
[O-]/C(=C(\C(=S)Nc1ccc(SC(F)F)cc1)[n+]1cccc(CO)c1)c1ccc(Cl)s1	Yp Topo-I inh 61
CCN1C(=O)CC(N2CCN(c3ccc(C(=O)c4ccncc4)cc3)CC2)C1=O (stereo not drawn)	none
CC1=C(C(=O)O)N2C(=O)C(NC(=O)c3nn(C)cc3[N+](=O)[O-])C2SC1 (stereo not drawn)	none
CC(=O)Oc1cccc2c1C(=O)C1CC=CC(OC(C)=O)C1C2=O (stereo not drawn)	Yp Topo-I inh 61 (no result: BJeLR viability, RN4220 kill, Sa ugtP lethal)
COc1ccc(CNC(=O)COC(=O)c2c[nH]c(=O)[nH]c2=O)cc1OC	PfHsp40 yeast 34
O=c1c(Br)ccc(Br)cc1Br	PfHsp40 yeast 77 (no result: BJeLR viability)
COc1ccc2cnn(-c3ccc(OC(F)(F)F)cc3)c(=O)c2c1OC	none
CCCNC1=C(N(C(C)=O)c2cccc(F)c2)C(=O)c2ccccc2C1=O	PfHsp40 yeast 49
NC1=NCC(Cc2ccc(O)cc2)N1CCC12CC3CC(CC(C3)C1)C2 (stereo not drawn)	RN4220 kill 101!, Sa ugtP lethal 101! (no result: PfHsp40 yeast, PrP UTR inh, BJeLR viability, Yp Topo-I inh)
CC1c2cccc(O)c2C(=O)C2C(=O)C3(O)C(=O)C(C(N)=O)C(=O)C(N(C)C)C3C(O)C21 (stereo not drawn)	RN4220 kill 93, Sa ugtP lethal 99 (no result: PfHsp40 yeast, PrP UTR inh, BJeLR viability, Yp Topo-I inh)
O=C(Nc1ccccc1)C1=CC(c2ccc3c(c2)OCO3)CC(OCCCCO)O1 (stereo not drawn)	none (no result: PfHsp40 yeast, PrP UTR inh, BJeLR viability, Yp Topo-I inh)
CC(NC(=O)c1nc[nH]c1C(=O)NCc1ccc(CNC(=O)OC(C)(C)C)cc1)C(=O)OC(C)(C)C (stereo not drawn)	none (no result: PfHsp40 yeast, PrP UTR inh, BJeLR viability, Yp Topo-I inh)
O=C(CSc1nnc(-c2ccccc2)c(-c2ccccc2)n1)Nc1ncc(Cl)cc1Cl	none
CCN1C(=O)C2C(c3ccc(C)cc3)N3C(=O)N(c4ccc(OC)cc4)C(=O)[C@@]3(Cc3ccc(Cl)cc3)C2C1=O (stereo partly drawn)	none (no result: PfHsp40 yeast, PrP UTR inh, BJeLR viability, Yp Topo-I inh)
O=[N+]([O-])c1ccc(O)c(C2=NNC(c3ccccc3F)C2)c1 (stereo not drawn)	RN4220 kill 92, Sa ugtP lethal 94 (no result: PrP UTR inh)
C=CCOC(=O)C1=CC(c2cn(C(C)=O)c3ccccc23)CC(OCc2ccc(CO)cc2)O1 (stereo not drawn)	none (no result: PfHsp40 yeast, PrP UTR inh, BJeLR viability, Yp Topo-I inh)
CC(C)(C)OC(=O)CC1CC=CCC(CC(=O)NC(CO)Cc2ccccc2)C(=O)N2CCCC2COC1=O (stereo not drawn)	none (no result: PfHsp40 yeast, PrP UTR inh, BJeLR viability, Yp Topo-I inh)
CC(C)(C)OC(=O)C(Cc1ccccc1)NC(=O)c1nc[nH]c1C(=O)N1CCc2ccccc2C1 (stereo not drawn)	none (no result: PfHsp40 yeast, PrP UTR inh, BJeLR viability, Yp Topo-I inh)
Oc1c(Br)cc(Br)cc1/C=N/NC(=S)N[C@H]1CC2C=CC1C2 (stereo partly drawn)	PfHsp40 yeast 78 (no result: RN4220 kill, Sa ugtP lethal)
Cc1ccc(CSc2nc3ccccc3cc2C=O)cc1	none (no result: RN4220 kill, Sa ugtP lethal)
O=C(O)c1cc(-c2ccc(N3CCOCC3)cc2)nn1-c1ccc(F)cc1F	PfHsp40 yeast 40
COc1nc(Nc2nc3ccccc3c(=O)[nH]2)nc2ccc(C)cc12	RN4220 kill 100, Sa ugtP lethal 100
O=C(O)c1cn(-c2ccc(F)cc2)c2cc(Cl)c(F)cc2c1=O	Sa ugtP lethal 97
Cc1cccc(N2CCN(C(=S)Nc3ccc4nc(N5CCN(C)CC5)cc(C)c4c3)CC2)c1C	BJeLR viability 71
CSc1ccc(Cl)c(C(=O)NCCOc2cc(C)ccc2C(C)C)c1	RN4220 kill 97, Sa ugtP lethal 99
Cc1cc(C)c(C)c(OCCCOc2cccc3cccnc23)c1	PfHsp40 yeast 93
O=S1(=O)CCOCC(Cc2ccccc2)N1Cc1ccc(Cl)cc1 (stereo not drawn)	none (no result: PfHsp40 yeast, PrP UTR inh, BJeLR viability, Yp Topo-I inh)
COc1cccc(C2=NN(C(=O)c3cccs3)C(O)(C(F)(F)F)C2)c1 (stereo not drawn)	RN4220 kill 91
N#CC(=Cc1c(N(Cc2ccccc2)Cc2ccccc2)nc2ccccn2c1=O)C(N)=O	none (no result: PfHsp40 yeast, PrP UTR inh, BJeLR viability, Yp Topo-I inh)
Cn1c(=O)c(C(=O)NNC(=O)c2ccccc2Cl)c(O)c2ccccc21	PfHsp40 yeast 82.2
Cc1ccccc1NC(C)C(=O)N/N=C/c1ccccc1OCc1cccc(Br)c1 (stereo not drawn)	PfHsp40 yeast 35 (no result: RN4220 kill, Sa ugtP lethal)
CCOC(=O)N1CCN(C(=O)C2CCN(C(=O)c3ccccc3C)CC2)CC1	PfHsp40 yeast 703 (no result: BJeLR viability, RN4220 kill, Sa ugtP lethal)
